Bioassay records: PubChem BioAssay, National Center for Advancing Translational Sciences (NCATS)
Pf growth 96h: P. falciparum growth inhibition at 96 hours; Potency, µM (titrated, usually from 28.7 µM), inactives show top-dose activity change, negative = inhibition, hits mostly inhibitors; 320,000 tested, 6.9% active; P. falciparum luciferase reporter growth, 96 h; AID 504834; active = well fitted inhibition curve with a large enough effect; inconclusive = small, poorly fitted or top-dose-only effect, or another doubt; inactive = no such curve, though single readings can be large or run the other way; also: potency is read from the fitted curve at half-maximal effect; % is scaled to controls: 0 for no effect and ±100 for the full control effect
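Delayed-death screen, second-generation endpoint: infected erythrocytes, 2% hematocrit, 0.05% parasitemia final; 96 hours at 37 C, 5% CO2; luciferase detection reagent; luminescence decrease equals reduced growth.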
Shiga toxin inh: Shiga toxin inhibition; Vero cells, Shiga toxin protein synthesis inhibition reporter; inhibition, % at 38.7 µM; 290,000 tested, 9.2% active; in the data active = inhibition mostly above about 28%, no sharp cut-off; inactive = mostly below about 43%; also: 0% is about no effect
Cycloheximide cs: affects cycloheximide protein synthesis inhibition readout, counter-screen; cell reporter, cycloheximide protein synthesis inhibition counterscreen; max response, %; 300,000 tested, 12% active; in the data active = max response mostly above about 13%, no sharp cut-off; inactive = mostly below about 14%; also: read at 38.3 µM for the half of the compounds with a filed dose; 0% is about no effect
NS1 inh: inhibitors of influenza NS1 protein function; Potency, µM (highest dose often 46.1 µM), inactives show at the highest dose activity, positive = more growth; 270,000 tested, 0.4% active; AID 2326; also: potency is read from the fitted curve at half-maximal effect; actives are rising curves; nearly all actives have a fitted effect of over 50% in size
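In this qHTS, NS1 from influenza A is expressed in budding yeast, where it slows growth. Cells are switched from glucose to 2% galactose medium (pH 6.0, -URA), treated with compound, and growth recovery is read at OD600.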
SARS PLP yeast: blocks SARS-CoV papain-like protease in a yeast assay. S. cerevisiae expressing SARS-CoV PLpro, growth rescue. Potency, µM (doses to about 32.9 µM), for the others: at the highest dose activity, positive = growth rescue, actives largely listed as activators. 330,000 tested, 0.19% active. AID 485353; also: potency is read from the fitted curve at half-maximal effect; 0% is about no effect; nearly all actives have a fitted effect of over 55% in size
Pf growth 48h: P. falciparum growth inhibition at 48 hours (one generation); Potency, µM (titrated, usually from 28.7 µM), without a hit: top-dose activity change, negative = inhibition, most hits filed as inhibitors; P. falciparum luciferase growth in erythrocytes, 48 h; 310,000 tested, 5.9% active; active = well fitted inhibition curve with a large enough effect; inconclusive = small, poorly fitted or top-dose-only effect, or another doubt; inactive = no such curve, though single readings can be large or run the other way; also: potency is read from the fitted curve at half-maximal effect; % is scaled to controls: 0 for no effect and ±100 for the full control effect
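A one-generation exposure of luciferase-tagged malaria parasites in RPMI 1640/Albumax erythrocyte culture, 37 C and 5% CO2. Inhibition is inferred from decreased luminescence after adding detection reagent.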
* marks the source's active call; other numbers are inactive results; ? = inconclusive; . = no result given; [ ] = another dose, or the depositor's remark. Compounds with a hit are over-represented: about 21% of the library has one in this group of screens. Unless noted, calls follow the shape of the full dose curve.

SMILES | Pf growth 96h | Shiga toxin inh | Cycloheximide cs | NS1 inh | SARS PLP yeast | Pf growth 48h
O=C(N/N=C/C=C/c1ccco1)c1cccnc1 | . | -8 | -3 | 12% | -13% | 6%
COc1ccc(OCC(=O)NC(=O)c2ccccc2)c([N+](=O)[O-])c1 | 40% | . | . | . | -1% | 24%
COc1ccc(CC(=O)Nc2ccc(-c3cn4ccc(C)cc4n3)cc2)cc1 | . | 16 | 16* | 0% | -9% | -56%
CCCc1nc(C(C)(C)O)c(C(=O)O)n1Cc1ccc(-c2ccccc2-c2nn[nH]n2)cc1 | . | -9 | -1 | . | 5% | .
CCN1CCN(CCCOc2ccccc2-c2ccccc2)CC1 | -6% | 3 | 10 | 3% | 0% | ?
COc1ccc(NC(=O)c2nn(C)cc2[N+](=O)[O-])cc1 | 0% | 35 | 15* | 2% | 1% | 120%
N#CCCn1c(SCC(=O)Nc2ccc(N3CCOCC3)cc2)nc2ccccc21 | ? | 19 | -1 | 9% | 6% | -11%
COc1ccc(-c2cc(C(=O)Nc3ccccc3F)on2)cc1 | 89% | 80* | 33* | . | -3% | 231%
CC1CCCN(C(=O)CSc2nnc3ccccn23)C1 (configuration not stated) | 6% | . | . | . | 11% | 17%
CCCCc1cc(=O)oc2cc(C)cc(OCC(=O)NC(Cc3ccc(Cl)cc3)C(=O)O)c12 (configuration not stated) | -21% | -5 | 2 | 23% | -3% | 19%
CCCCn1c(N)c(N(CC)C(=O)CSCC(=O)Nc2ccc(OC)cc2)c(=O)[nH]c1=O | 12% | . | . | . | 5% | ?
COc1ccccc1NC(=S)N(Cc1ccccc1)Cc1ccccn1 | ? | -6 | -4 | -24% | 16% | 25%
COc1ccc(Br)cc1C(=O)Nc1cccc2ncccc12 | -7% | -7 | -1 | -3% | -1% | 1%
COc1cccc2nc3cc(C)c(C)cc3nc12 | -20% | 59* | 59* | -59% | -11% | -26%
Cc1ccc(OCc2nc(-c3ccc(Cl)cc3)n[nH]2)cc1 | 20% | 63* | 20* | -14% | -17% | 27%
COc1ccc2oc(=O)c(C(=O)OCc3ccccc3)cc2c1 | 0% | 36 | 23* | -10% | -1% | 8%[0.00184 µM]
COc1ccc(CCC(=O)OCc2csc(CC(=O)Nc3ccccc3C)n2)cc1 | -22% | -2 | -2 | -4% | -5% | -16%
CCOC(=O)/C(C#N)=C/N=c1ccc(C)cn1C | 106% | 68* | 51* | -3% | 0% | 89%
S=c1[nH]nc(-c2cc(-c3ccccc3)n[nH]2)n1/N=C/c1ccc(Br)s1 | -22% | 9 | -1 | 9% | 1% | -3%
CCOc1ccc(-c2nnc(NC(=O)C3CCCC3)o2)cc1 | 68% | 42* | 35* | 7% | -3% | 57%
COc1ccc(CCNC(=O)[C@@H](NC(=O)N2CC(=O)Nc3ccccc32)C(C)C)cc1OC | 12µM* | 13 | 1 | -8% | -1% | -20%
O=C(NCCCN1CCCC1=O)c1ccc([N+](=O)[O-])s1 | ? | . | . | . | . | 10µM*
CCn1cc(C(=O)NCc2cccnc2)c2cc(OC)c(OC)cc2c1=O | 2.1µM* | -8 | -1 | -5% | -2% | 23%
COc1ccccc1/C=N\N=C(\N)c1ccccn1 | 10% | 89* | 55* | 17% | -12% | 140%
Nc1n[nH]c(C2CC2)c1N=Nc1ccc(Cl)c(Cl)c1 | 30% | 51* | 22 | ? | -20% | 42%
SMILES | Pf growth 96h | Shiga toxin inh | Cycloheximide cs | NS1 inh | SARS PLP yeast | Pf growth 48h
O=S(=O)(Nc1ccc(N2CCCCC2)cc1)c1cccs1 | . | 60* | 41* | -4% | -1% | 22%
Cc1ccc(Nc2nc(N)c([N+](=O)[O-])c(N3CCOCC3)n2)cc1 | ? | 1 | 12 | 8% | -5% | -18%
O=C(O)c1cc([N+](=O)[O-])c(N2CCCC2)c([N+](=O)[O-])c1 | 12% | 16 | 3 | 17% | 15% | 9%
CCN(CC)S(=O)(=O)c1ccc(C(=O)Nc2ccc(C(F)(F)F)n(C)c2=O)cc1 | -9% | 51 | -6 | -1% | 4% | -8%
COc1ccccc1OCCNC(=O)Nc1ccc(Br)cc1 | 13% | 38 | 8 | -36% | -1% | 3%
Cc1ccc(CC(=O)NCC2CCCCC2)cc1 | -17% | 71* | 26* | -19% | 0% | 6%
Cc1cc(NC(=O)Nc2ccc(Cl)cc2)no1 | ? | . | 27* | -23% | -11% | 74%
Cc1ccccc1NC(=O)c1ccc(F)c(S(=O)(=O)N2CCN(c3ccccn3)CC2)c1 | . | 15 | -3 | -5% | ? | 13µM*
Cc1nnc(C)n1/N=C/c1cc(Br)cc(Br)c1O | ? | -12 | -5 | -172% | -13% | ?
Cc1cc(C)c(C#N)c(Oc2ccc(F)cc2)n1 | -52% | -5 | -1 | -18% | -5% | ?
COc1ccc(Cc2nc3ccc(C(=O)N4CCC[C@H]4CO)cc3o2)cc1 | 18% | 25 | -3 | -2% | -2% | -12%
Ic1ccccc1CN[C@@H]1C2CCN(CC2)[C@@H]1C(c1ccccc1)c1ccccc1 | 2.9µM* | . | . | . | . | 2.6µM*
COc1cccc2c(Nc3ccccc3C)cc(C)nc12 | -12% | -8 | -3 | -2% | 0% | ?
COc1ccccc1CCNC(=O)c1cc(C2CC2)nc2c1cnn2C(C)C | 10µM* | . | . | . | -3% | ?
O=C(Nc1ccccc1)Nc1ccno1 | -4% | -4 | 7 | 0% | 1% | ?
CCOC(=O)C1CCN(S(=O)(=O)c2cc(Cl)c(C)cc2OC)CC1 | 1% | -1 | 4 | -74% | -1% | 7%
Cc1cc(=O)[nH]c(NCc2ccc(Cl)cc2)n1 | 1% | 11 | 4 | 9% | 3% | 69%
CC(C)OC(=O)Cc1nc2sc(-c3ccccc3)cc2c(=O)[nH]1 | 31% | 69* | 61* | 3% | 0% | 123%
Cc1cc(C(=O)OCC(=O)N2CCc3ccccc32)ccc1[N+](=O)[O-] | 2% | . | . | . | -1% | 13%
COc1ccc(-n2ncc(C(C)NS(=O)(=O)c3cc(F)ccc3C)c2C)cc1 (configuration not stated) | 6% | -4 | 21* | 14% | 1% | -10%
COc1ccc(/C=N/NS(=O)(=O)c2ccc(C)cc2)cc1OC(=O)c1ccccc1 | 17% | -2 | -1 | 7% | . | 18%
CCN1C(=O)[C@H]2[C@@H](c3ccc(-c4ccc(F)cc4)c(OC)c3)N3CCC[C@@]3(C(=O)OC)[C@H]2C1=O | 7.4µM* | . | . | . | -1% | 7.4µM*
